# ChEMBL document CHEMBL2218924, “A broad activity screen in support of a chemogenomic map for kinase signalling research and drug discovery” (Biochem J, 2013)
# Tests used:
# [1] = molecular target: T1, Ephrin type-A receptor 3 (Homo sapiens) (UniProt P29320); details: at 10 µM
# T1 sequence (whole entry): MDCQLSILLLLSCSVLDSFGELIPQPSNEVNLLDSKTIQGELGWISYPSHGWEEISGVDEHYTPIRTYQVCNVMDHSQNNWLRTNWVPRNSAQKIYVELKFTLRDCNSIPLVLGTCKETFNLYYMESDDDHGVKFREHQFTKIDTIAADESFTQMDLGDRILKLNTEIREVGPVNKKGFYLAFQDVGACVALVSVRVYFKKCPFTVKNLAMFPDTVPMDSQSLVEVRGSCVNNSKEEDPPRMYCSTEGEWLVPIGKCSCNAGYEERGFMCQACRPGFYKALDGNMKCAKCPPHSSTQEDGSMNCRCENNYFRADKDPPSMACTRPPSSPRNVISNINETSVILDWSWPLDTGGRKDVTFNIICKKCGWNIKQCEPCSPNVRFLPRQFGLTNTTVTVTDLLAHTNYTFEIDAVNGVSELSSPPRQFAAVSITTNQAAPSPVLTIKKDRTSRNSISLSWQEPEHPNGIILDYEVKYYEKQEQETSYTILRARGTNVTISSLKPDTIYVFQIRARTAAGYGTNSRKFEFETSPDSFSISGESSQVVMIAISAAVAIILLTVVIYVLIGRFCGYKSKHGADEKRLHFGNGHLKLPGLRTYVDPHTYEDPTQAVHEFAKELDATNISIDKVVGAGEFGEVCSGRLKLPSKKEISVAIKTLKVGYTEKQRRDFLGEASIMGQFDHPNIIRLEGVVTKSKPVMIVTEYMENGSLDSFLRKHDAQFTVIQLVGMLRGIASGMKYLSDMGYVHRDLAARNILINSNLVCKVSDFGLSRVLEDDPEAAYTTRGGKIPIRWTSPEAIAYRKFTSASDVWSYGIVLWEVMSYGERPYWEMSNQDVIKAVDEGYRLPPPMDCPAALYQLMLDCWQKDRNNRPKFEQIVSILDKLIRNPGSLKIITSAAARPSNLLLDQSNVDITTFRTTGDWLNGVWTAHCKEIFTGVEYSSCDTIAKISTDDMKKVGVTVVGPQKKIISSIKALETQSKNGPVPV
# [2] = molecular target: Ephrin type-A receptor 4 (Homo sapiens) (UniProt P54764); details: at 1 µM
# [3] = molecular target: Ephrin type-A receptor 4 (Homo sapiens) (UniProt P54764); details: at 10 µM
# [4] = molecular target: Ephrin type-A receptor 5 (Homo sapiens) (UniProt P54756); details: at 1 µM
# [5] = molecular target: Ephrin type-A receptor 5 (Homo sapiens) (UniProt P54756); details: at 10 µM
# [6] = molecular target: Ephrin type-A receptor 7 (Homo sapiens) (UniProt Q15375); details: at 1 µM
# [7] = molecular target: Ephrin type-A receptor 7 (Homo sapiens) (UniProt Q15375); details: at 10 µM
# [8] = molecular target: T2, Ephrin type-A receptor 8 (Homo sapiens) (UniProt P29322); details: at 1 µM
# T2 sequence (whole entry): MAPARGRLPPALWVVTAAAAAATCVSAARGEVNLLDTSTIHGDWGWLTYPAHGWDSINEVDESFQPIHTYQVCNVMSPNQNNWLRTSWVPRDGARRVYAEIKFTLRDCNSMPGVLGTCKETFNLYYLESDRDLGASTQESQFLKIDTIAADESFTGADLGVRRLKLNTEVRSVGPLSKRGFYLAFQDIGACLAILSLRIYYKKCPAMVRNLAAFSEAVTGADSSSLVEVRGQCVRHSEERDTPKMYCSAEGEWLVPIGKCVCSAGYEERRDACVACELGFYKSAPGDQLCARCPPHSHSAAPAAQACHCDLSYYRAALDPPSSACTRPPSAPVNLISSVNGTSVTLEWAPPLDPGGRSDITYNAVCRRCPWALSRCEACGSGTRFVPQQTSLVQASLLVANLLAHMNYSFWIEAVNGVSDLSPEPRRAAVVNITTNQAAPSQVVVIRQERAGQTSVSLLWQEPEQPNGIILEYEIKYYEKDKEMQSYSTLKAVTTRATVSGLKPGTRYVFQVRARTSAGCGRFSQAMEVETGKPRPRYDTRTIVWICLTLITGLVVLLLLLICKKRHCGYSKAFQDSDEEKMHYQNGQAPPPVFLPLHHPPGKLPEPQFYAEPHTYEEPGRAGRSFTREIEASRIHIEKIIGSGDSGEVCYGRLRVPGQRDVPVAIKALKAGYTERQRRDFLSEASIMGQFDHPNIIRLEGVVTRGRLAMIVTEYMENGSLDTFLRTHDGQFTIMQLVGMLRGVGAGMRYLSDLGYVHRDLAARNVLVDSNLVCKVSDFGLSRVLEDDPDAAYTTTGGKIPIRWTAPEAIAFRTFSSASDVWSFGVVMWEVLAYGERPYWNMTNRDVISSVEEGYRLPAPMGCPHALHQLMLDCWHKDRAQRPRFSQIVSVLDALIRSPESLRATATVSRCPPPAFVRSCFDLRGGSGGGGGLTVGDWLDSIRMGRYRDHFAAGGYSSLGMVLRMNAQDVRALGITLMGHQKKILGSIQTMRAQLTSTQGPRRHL
# [9] = molecular target: T2, Ephrin type-A receptor 8 (Homo sapiens); details: at 10 µM
# [10] = molecular target: T3, Ephrin type-B receptor 1 (Homo sapiens) (UniProt P54762); details: at 1 µM
# T3 sequence (whole entry): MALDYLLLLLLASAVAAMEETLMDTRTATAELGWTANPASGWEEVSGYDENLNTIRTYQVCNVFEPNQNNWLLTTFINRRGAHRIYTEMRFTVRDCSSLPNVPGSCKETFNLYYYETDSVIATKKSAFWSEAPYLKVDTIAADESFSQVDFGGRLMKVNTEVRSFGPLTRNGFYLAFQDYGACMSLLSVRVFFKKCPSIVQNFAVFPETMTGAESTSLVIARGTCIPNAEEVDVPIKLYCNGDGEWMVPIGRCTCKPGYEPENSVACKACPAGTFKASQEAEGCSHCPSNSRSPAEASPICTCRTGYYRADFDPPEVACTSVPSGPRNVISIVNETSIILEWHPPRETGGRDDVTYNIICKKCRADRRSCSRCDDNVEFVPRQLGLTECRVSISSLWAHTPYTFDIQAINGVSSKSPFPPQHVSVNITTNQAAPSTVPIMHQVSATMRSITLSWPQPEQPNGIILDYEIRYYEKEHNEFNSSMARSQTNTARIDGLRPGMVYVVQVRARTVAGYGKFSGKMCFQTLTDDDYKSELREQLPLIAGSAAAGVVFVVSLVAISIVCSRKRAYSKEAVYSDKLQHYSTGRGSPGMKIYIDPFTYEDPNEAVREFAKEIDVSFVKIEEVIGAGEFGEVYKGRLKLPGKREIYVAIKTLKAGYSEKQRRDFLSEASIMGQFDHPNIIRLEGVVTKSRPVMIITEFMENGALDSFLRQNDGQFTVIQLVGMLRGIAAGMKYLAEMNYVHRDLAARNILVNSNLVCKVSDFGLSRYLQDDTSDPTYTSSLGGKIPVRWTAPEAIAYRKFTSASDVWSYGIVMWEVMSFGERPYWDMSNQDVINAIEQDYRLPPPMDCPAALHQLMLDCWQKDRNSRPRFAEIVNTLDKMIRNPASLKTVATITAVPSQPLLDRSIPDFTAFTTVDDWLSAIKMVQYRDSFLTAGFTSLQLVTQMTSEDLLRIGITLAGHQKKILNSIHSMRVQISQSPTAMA
# Sequence of Ephrin type-A receptor 4 (Homo sapiens) (P54764 whole entry): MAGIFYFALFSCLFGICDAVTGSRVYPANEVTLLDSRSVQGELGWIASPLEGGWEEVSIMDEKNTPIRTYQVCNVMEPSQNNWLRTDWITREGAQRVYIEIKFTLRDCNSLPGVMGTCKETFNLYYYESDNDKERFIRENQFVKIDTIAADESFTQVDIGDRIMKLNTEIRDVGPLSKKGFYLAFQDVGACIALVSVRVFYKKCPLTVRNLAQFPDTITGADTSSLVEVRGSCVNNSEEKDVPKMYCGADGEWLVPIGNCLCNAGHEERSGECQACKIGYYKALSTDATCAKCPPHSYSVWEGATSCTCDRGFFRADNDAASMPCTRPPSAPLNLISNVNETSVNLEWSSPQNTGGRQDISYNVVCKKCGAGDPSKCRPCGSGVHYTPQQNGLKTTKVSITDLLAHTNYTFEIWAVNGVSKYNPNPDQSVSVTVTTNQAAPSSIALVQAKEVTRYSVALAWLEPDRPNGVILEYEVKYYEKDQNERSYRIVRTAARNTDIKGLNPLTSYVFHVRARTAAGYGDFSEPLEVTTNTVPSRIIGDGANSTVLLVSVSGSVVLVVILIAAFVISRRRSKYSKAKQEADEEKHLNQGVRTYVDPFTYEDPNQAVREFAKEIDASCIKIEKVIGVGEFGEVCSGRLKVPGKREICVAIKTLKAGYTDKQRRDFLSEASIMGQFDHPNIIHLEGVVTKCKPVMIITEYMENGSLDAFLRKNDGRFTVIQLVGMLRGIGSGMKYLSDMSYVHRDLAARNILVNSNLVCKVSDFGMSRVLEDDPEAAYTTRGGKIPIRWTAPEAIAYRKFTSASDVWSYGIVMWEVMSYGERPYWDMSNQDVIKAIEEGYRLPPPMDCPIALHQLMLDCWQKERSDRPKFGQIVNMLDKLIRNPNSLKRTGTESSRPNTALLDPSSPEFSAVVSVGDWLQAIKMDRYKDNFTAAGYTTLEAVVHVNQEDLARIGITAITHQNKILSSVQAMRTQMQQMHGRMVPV
# Sequence of Ephrin type-A receptor 7 (Homo sapiens) (Q15375 28-998 limits assumed): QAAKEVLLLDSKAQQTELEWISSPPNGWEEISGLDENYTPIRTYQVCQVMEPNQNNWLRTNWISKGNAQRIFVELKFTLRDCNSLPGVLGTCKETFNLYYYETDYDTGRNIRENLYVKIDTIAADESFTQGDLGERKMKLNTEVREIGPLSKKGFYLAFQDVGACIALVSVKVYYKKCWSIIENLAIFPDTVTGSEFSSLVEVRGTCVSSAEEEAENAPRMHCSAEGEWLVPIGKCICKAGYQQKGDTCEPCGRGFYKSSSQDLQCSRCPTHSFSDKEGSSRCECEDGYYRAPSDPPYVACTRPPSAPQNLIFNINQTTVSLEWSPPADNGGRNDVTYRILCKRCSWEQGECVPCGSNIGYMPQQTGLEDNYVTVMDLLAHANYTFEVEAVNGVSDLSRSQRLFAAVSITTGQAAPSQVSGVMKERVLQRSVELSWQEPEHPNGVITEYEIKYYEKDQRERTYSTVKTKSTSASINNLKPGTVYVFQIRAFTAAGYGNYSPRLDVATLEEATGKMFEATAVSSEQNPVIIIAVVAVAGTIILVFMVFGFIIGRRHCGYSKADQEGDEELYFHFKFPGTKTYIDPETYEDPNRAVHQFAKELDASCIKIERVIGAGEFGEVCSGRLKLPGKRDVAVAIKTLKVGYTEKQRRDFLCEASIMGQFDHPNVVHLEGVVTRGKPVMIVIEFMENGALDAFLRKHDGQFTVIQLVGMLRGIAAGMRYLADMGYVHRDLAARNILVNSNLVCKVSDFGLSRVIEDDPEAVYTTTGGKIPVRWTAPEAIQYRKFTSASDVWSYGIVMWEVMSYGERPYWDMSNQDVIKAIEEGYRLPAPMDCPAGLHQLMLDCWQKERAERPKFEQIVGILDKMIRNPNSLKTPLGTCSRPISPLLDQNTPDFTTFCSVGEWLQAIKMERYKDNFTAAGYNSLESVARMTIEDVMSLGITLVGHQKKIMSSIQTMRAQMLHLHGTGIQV
# Sequence of Ephrin type-A receptor 5 (Homo sapiens) (P54756 whole entry): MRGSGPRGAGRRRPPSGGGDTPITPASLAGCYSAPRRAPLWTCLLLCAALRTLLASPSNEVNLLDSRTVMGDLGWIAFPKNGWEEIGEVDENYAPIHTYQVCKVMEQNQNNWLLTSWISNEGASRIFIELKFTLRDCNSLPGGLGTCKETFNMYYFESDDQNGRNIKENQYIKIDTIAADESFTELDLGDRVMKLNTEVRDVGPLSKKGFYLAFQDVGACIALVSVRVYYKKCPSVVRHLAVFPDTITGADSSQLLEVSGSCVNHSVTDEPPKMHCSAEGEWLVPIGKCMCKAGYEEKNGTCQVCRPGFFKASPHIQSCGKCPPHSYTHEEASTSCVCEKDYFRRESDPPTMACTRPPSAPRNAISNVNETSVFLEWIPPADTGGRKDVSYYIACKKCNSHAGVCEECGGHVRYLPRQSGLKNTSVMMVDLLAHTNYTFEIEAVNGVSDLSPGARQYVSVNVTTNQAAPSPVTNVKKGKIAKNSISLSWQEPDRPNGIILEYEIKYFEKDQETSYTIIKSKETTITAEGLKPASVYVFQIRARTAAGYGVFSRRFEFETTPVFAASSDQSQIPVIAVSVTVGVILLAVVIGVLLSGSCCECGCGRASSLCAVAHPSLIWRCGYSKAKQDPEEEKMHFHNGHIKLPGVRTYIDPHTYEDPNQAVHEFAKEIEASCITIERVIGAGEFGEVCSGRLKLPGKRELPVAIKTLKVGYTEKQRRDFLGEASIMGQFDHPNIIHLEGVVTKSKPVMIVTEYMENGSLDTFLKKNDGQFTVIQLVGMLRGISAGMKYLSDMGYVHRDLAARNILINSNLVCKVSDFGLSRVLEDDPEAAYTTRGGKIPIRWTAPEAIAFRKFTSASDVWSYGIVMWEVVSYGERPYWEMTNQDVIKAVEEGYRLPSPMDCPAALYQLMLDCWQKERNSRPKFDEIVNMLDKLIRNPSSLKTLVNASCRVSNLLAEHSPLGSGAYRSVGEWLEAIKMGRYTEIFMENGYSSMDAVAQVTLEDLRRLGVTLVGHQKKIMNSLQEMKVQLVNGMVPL
smiles,measurement,setting,value
O=Nc1c(-c2c(O)[nH]c3ccccc23)[nH]c2ccccc12,residual activity,[1],9%
same,residual activity,[2],96%
same,residual activity,[3],83%
same,residual activity,[4],59%
same,residual activity,[5],9%
same,residual activity,[6],70%
same,residual activity,[7],15%
same,residual activity,[8],84%
same,residual activity,[9],43%
same,residual activity,[10],59%
